Source: PubChem
AmpC detergent = inhibitors of E. coli AmpC beta-lactamase with detergent; P00811; 0.041% of 370,000 active; AID 485294; AmpC hydrolysis of nitrocefin, absorbance 480 nm, 0.01% Triton; Potency, µM (top dose mostly 114 µM), without a hit: top-dose activity change, negative = inhibition, most hits filed as inhibitors;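 note: 0% = no-compound wells and -100% = no-enzyme wells; nearly all actives have a fitted effect of over 25% in size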
Target sequence (P00811 whole entry, looked up): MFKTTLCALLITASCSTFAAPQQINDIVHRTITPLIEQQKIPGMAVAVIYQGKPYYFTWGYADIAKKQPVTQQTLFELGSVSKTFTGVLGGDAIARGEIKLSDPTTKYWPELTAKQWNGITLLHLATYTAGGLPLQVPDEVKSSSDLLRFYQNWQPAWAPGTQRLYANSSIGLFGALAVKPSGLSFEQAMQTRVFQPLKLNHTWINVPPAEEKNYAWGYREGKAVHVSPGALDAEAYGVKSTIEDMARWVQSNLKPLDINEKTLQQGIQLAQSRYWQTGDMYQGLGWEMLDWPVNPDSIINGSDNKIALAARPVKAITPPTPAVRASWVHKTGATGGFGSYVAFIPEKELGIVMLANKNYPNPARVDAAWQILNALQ
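20 mM phosphate pH 7.0 + 0.01% (detergent screen) or 0.0001% Triton X-100; 5.3 nM AmpC reagent; cpd preinc 15 min RT; nitrocefin (800 uM stock) to start; A480 q20 s × 4 min; Activity was normalised to no-enzyme and no-compound control wells.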
Sm TGR block = inhibitors of Schistosoma mansoni thioredoxin glutathione reductase | Q962Y6 | purified TGR, DTNB reduction, TNB absorbance 405 nm | Potency, µM (highest dose often 114 µM), without a hit: top-dose activity change, negative = inhibition, usual class: inhibitors | 3% of 360,000 active | AID 485364; note: nearly all actives have a fitted effect of over 60% in size
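Kinetic colorimetric format: TGR-catalysed, NADPH-driven DTNB reduction monitored via TNB absorbance. Enzyme dispensed at 20 nM; compound exposure 15 min at room temperature before reaction start.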
AMA1 RON2 block = AMA1-RON2 (P. falciparum) interaction inhibition; AlphaScreen AMA1-biotinylated RON2 peptide binding; Potency, µM (highest dose often 58.2 µM), for the others: at the highest dose activity change, negative = inhibition, most hits filed as inhibitors; 0.2% of 360,000 active;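 note: 0% = vehicle wells and -100% = peptide control; nearly all actives have a fitted effect of over 45% in size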
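AMA1 (3D7) with his tag at 25 nM final met compounds first, then biotinylated RON2 peptide at 25 nM; detection used donor plus acceptor beads, 10 µg/mL apiece, read by AlphaScreen after 30 min at room temperature.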
RE007 growth inh = less growth of the S. pombe RE007 Vpr strain. 0.21% of 360,000 active. S. pombe RE007 Vpr strain, BacTiter-Glo ATP luminescence, 24 h. Potency, µM (titrated, usually from 92.2 µM), for the others: at the highest dose activity change, negative = less growth, most hits filed as inhibitors. AID 651644; active = well fitted falling curve with a large enough effect; inconclusive = small, poorly fitted or top-dose-only effect; inactive = no such curve, though single readings can be large or run the other way; note: nearly all actives have a fitted effect of over 50% in size
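Fission yeast strain RE007, carrying one chromosomally integrated HIV-1 vpr copy, was seeded at OD 0.01 in PMG+AL medium with 23 nL pinned compound. After 24 h at 30 °C and 99% humidity, viability was read by BacTiter-Glo luminescence.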
AmpC inh no detg = inhibitors of E. coli AmpC beta-lactamase without detergent. P00811. AmpC nitrocefin hydrolysis, absorbance 480 nm, 0.0001% Triton. Potency, µM (highest dose often 57.1 µM), for inactives: at the top dose activity change, negative = inhibition, actives largely listed as inhibitors. 0.52% of 330,000 active. AID 485341;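 note: plate controls were no compound for no effect and no enzyme for full effect; nearly all actives have a fitted effect of over 20% in size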
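20 mM phosphate pH 7.0 + 0.01% (detergent screen) or 0.0001% Triton X-100; 5.3 nM AmpC reagent; cpd preinc 15 min RT; nitrocefin (800 uM stock) to start; A480 q20 s × 4 min; Activity was normalised to no-enzyme and no-compound control wells.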
An asterisk follows results filed as active; ? = inconclusive; . = no result shown. Sampled rows, rich in hits. Any-hit rate of the full collection: about 3.2%. Unless noted, calls come from the whole dose curve; as a rule, active = well fitted curve in the direction sought with a large enough effect; inconclusive = small, poorly fitted or top-dose-only effect, or another doubt; inactive = no such curve, though single readings can be large; an effect the other way counts as inactive or inconclusive. Unless noted, % is set by controls: 0 for no effect and ±100 for the full control effect; potency is the fitted concentration of half-maximal effect.

SMILES	AmpC detergent	Sm TGR block	AMA1 RON2 block	RE007 growth inh	AmpC inh no detg
O=c1[nH]c(=O)n(Cc2ccco2)c(O)c1C=NCCN1CCOCC1	-16%	-29%	90%	-4%	-9%
Cc1ccc(C)c2[nH]c(=O)c(CCNC(=O)C(C)(C)C)cc12	-4%	0%	-4%	8%	40µM*
CCOc1ccc(NC(=O)CN2C(=O)COc3ccc(S(=O)(=O)NC4CCCC4)cc32)cc1	4%	-1%	.	.	.
COc1ccc(/C=C/C(=O)c2ccc([N+](=O)[O-])o2)cc1	?	?	-1%	9%	-16%
COc1ccccc1-c1nnc(C2CCN(C(=O)c3cccc(Cl)c3)CC2)o1	9%	-5%	.	.	.
Nc1cc(-c2ccncc2)c[nH]c1=O	?	40µM*	8%	-2%	-16%
Cn1cnc(C(=O)N2CCN(C(=O)OC(C)(C)C)CC2)c1C(=O)N1CCN(C(=O)OC(C)(C)C)CC1	4%	22µM*	-1%	2%	16%
Cc1cc(C)c2[nH]c(=O)c(C(c3nnnn3C(C)(C)C)N(Cc3ccco3)CC3CCCO3)cc2c1 (stereo unspecified)	0%	45µM*	-4%	-2%	50%
CCn1c(=O)cc(OCC(=O)N2CCN(c3ccc(OC)cc3)CC2)c2ccccc21	18%	0%	.	.	.
CCOc1ccccc1-c1n[nH]c(=S)o1	-3%	2%	20%	-13%	-15%
COc1ccccc1NS(=O)(=O)c1cc(NC(=O)CNC(=O)c2cc(C)cc(C)c2)ccc1C	-1%	14%	14%	-6%	-48%
Cn1c(=NC(=O)c2ccc(S(=O)(=O)N3CCCC3)cc2)sc2cc(F)ccc21	11%	21%	.	.	.
O=C(N/N=C/c1ccc2c(c1)OCO2)c1cc(-c2ccco2)nc2ccccc12	-10%	-20%	-7%	-5%	-15%
Cc1cc(F)ccc1NC(=O)Cn1cc(S(=O)(=O)NC(C)C)c(S(=O)(=O)NC(C)C)c1	3%	1%	.	.	.
O=C1CC(SCCc2nc3ccccc3[nH]2)C(=O)N1c1ccc(F)c(Cl)c1 (stereo unspecified)	.	.	3%	28µM*	.
CC(CCc1ccccc1)NC(=O)COC(=O)c1ccc(S(C)(=O)=O)c([N+](=O)[O-])c1 (stereo unspecified)	0%	1.8µM*	-5%	17%	13%
COc1cccc(/C=C/C2=CC(C)(C)NC(=S)N2)c1	-4%	.	1%	8%	-32%
C/C(=C\c1ccc2c(c1)OCO2)C1Nc2cccc3cccc(c23)N1	6%	20µM*	.	.	-6%
CCCn1nc(C(=O)Nc2cc(S(=O)(=O)Nc3ccc(OC)cc3)ccc2O)c2ccccc2c1=O	.	.	33%	-1%	1.6µM*
Cc1cccc(-n2c(=O)c3c(c4cc(C)ccc4n3C)n(CC(=O)NCC3CCCO3)c2=O)c1 (stereo unspecified)	2%	-10%	.	.	.
NS(=O)(=O)c1ccc(CCNC(=O)C2COc3ccccc3C2)cc1 (stereo unspecified)	21%	9%	.	.	.
NC(=O)N\N=C/C=C/C=C/c1ccc(F)cc1	3%	25µM*	-4%	5%	-17%
COC(=O)c1ccccc1CSc1nsc(/C=C/N(C)C)c1C#N	-1%	11%	0%	11%	28µM*
Cc1ccc(-c2nc3c(c(SCC(=O)N4CCOCC4)n2)Cc2c(CO)cnc(C)c2O3)cc1	3%	35µM*	-13%	10%	160%
O=C(Cn1c2ncccc2c(=O)n1-c1ccccc1)NCc1ccccc1Cl	5%	0%	.	.	.
SMILES	AmpC detergent	Sm TGR block	AMA1 RON2 block	RE007 growth inh	AmpC inh no detg
Cc1ccc2occ(CC(=O)Nc3ccc(S(=O)(=O)N4CCCC(C)C4)cc3)c2c1 (stereo unspecified)	-5%	-2%	.	.	.
Cc1ccc(CN(C(=O)COc2ccccc2Cl)c2ccccn2)o1	23%	40µM*	.	.	.
CCc1cccc(C)c1NS(=O)(=O)c1ccc2c(c1)NC(=O)C(C)C(=O)N2 (stereo unspecified)	4%	3%	.	.	.
CCN(CC)S(=O)(=O)c1ccc2c(c1)N(CC(=O)Nc1c(C)cc(C)cc1C)C(=O)C1CCCN21 (stereo unspecified)	-4%	1%	.	.	.
Cc1ccc(C2Nc3ccccc3-n3c(-c4ccccc4)c4c(=O)n(C)c(=O)n(C)c4c32)cc1 (stereo unspecified)	31%	0%	.	.	.
COc1cc2c(cc1OC)C(COc1cccc(C(F)(F)F)c1)N(C(=O)c1ccc(S(=O)(=O)N3CCCC3)cc1)CC2 (stereo unspecified)	6%	7%	.	.	.
Cc1ccc(S(=O)(=O)N(CC(=O)NCc2ccco2)Cc2ccc(F)cc2)cc1	?	40µM*	-3%	27%	-14%
CCCCCCCCCCCCCCCC[N+](C)(C)CCl	.	.	-10%	22µM*	.
CCOC(=O)c1ccc(CN(Cc2ccc(Cl)cc2Cl)S(=O)(=O)c2cccc(Cl)c2)cc1	5%	10%	.	.	.
O=C(c1ccc(CS(=O)c2ccccc2Cl)o1)N1CCCCCC1 (stereo unspecified)	3%	40µM*	-8%	-3%	21%
COc1cc(/C=N/NC(=O)c2ccc(F)cc2)ccc1OC(=O)c1ccco1	-2%	-10%	8%	-8%	10µM*
COc1ccc2[nH]c(=O)c(CN(Cc3ccco3)Cc3nnnn3Cc3ccccc3)cc2c1	?	35µM*	8%	-9%	36%
CCn1c(SCC(=O)N2CCc3ccccc32)nnc1-c1ccco1	0%	-28%	-16%	-11%	24%
CCN(CC)CCCNC(=O)CCCn1c(=O)[nH]c2ccc(Br)cc2c1=O	-1%	0%	.	.	.
O=C1CC(N2CCN(c3ccc(Cl)cc3)CC2)C(=O)N1c1ccccc1 (stereo unspecified)	5%	?	-1%	?	-16%
CC1(N2CCOCC2)CC2(O)C(=[N+]1[O-])CCc1c2no[n+]1[O-] (stereo unspecified)	-9%	32µM*	-20%	5%	-4%
CCN(CC)CCCNC(=O)C(=O)Nc1ccc2nc3n(c(=O)c2c1)CCCCC3	15%	5%	.	.	.
COc1cccc(NC2=C(C#N)C(=O)NC(c3cccc(OC)c3O)S2)c1 (stereo unspecified)	1%	7.9µM*	22%	9%	-33%
O=[N+]([O-])/C=C/c1cn(Cc2ccc(F)cc2)c2ccccc12	?	-14%	-23%	12%	18µM*
Cc1cc(/C=N/n2c(COc3ccccc3)nc3ccccc3c2=O)c(O)c([N+](=O)[O-])c1	?	-5%	?	?	20µM*
CCOC(=O)c1c(C)oc2c1c(C=NCCO)c(O)c1ccccc12	0%	40µM*	77%	14%	244%
COC(=O)C1=C(O)/C(=C\c2cc(C)n(-c3ccccc3F)c2C)N=C1C	-9%	25µM*	-5%	0%	-17%
CC(C)(C)n1nnnc1C(c1ccccc1)N1CCc2ccccc2C1 (stereo unspecified)	?	35µM*	-5%	12%	-27%
